Laboratory results: PubChem BioAssay (NCATS)
Inconclusive results are not listed. Values without a mark were called inactive. Calls come from the whole dose curve; as a rule, active = well fitted curve in the direction sought with a large enough effect; inconclusive = small, poorly fitted or top-dose-only effect, or another doubt; inactive = no such curve, though single readings can be large; an effect the other way counts as inactive or inconclusive.

Molecular target: D(1A) dopamine receptor (Homo sapiens) (UniProt P21728)
Sequence (P21728 whole entry, looked up): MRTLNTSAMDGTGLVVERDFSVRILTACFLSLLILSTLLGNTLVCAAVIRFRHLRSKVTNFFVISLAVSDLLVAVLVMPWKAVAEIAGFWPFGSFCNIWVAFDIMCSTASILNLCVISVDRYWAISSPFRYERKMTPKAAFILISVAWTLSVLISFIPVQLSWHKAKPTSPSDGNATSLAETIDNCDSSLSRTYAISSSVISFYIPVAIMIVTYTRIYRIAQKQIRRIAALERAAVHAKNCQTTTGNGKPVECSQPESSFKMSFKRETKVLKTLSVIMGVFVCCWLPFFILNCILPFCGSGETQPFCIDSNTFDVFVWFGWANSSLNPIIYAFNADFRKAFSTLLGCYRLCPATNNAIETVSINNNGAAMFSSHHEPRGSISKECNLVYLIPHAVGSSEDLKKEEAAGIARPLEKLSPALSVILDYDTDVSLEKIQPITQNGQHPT
Experiment: HTS Assay for Allosteric Agonists of the Human D1 Dopamine Receptor: Primary Screen for Agonists (AID 488981)
Settings: Inducible HEK293 T-REx D1 cells, calcium-flux fluorescence, 180 s kinetic; series mostly up to 41.8 µM; activation: at the top concentration
Outline: (§1)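 Calcium flux in an inducible, force-coupled HEK293 Trex D1 line (overnight at 30 C): agonist mode is the 180 s kinetic read after compound; potentiator mode is the following 180 s read after dopamine at EC20.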
Note: 0% is about no effect.

First: COc1cc2c(cc1OC)-c1cc(=Nc3c(C)cc(C)cc3C)n(C)c(=O)n1CC2
Second: Cc1nc2c([nH]1)c(=O)n(C)c(=O)n2Cc1ccco1
The “activation” value of the first is lower: -1% for the first, -0.106% for the second.

Going from `NC(=O)N1c2ccccc2C=Cc2ccccc21` to `CNCCC(Oc1ccccc1OC)c1ccccc1` (stereo unspecified), the “activation” value rises from -1.11% to 11.1%.

Compared with `NC(N)=NC(=O)Cc1c(Cl)cccc1Cl`, `NC(N)=N/N=C/c1c(Cl)cccc1Cl` is higher in “activation” value: 1.64% for the first, 29% for the second.

Going from `CN(C)CC[C@@H](c1ccc(Br)cc1)c1ccccn1` to `COc1ccc(CN(CCN(C)C)c2ccccn2)cc1`, the “activation” value rises from 2.43% to 6.24%.

Compared with `O=C1NCN(c2ccccc2)C12CCN(CCCC(c1ccc(F)cc1)c1ccc(F)cc1)CC2`, `CC(C)COCC(CN(Cc1ccccc1)c1ccccc1)N1CCCC1` (stereo unspecified) is lower in “activation” value: 2.59% for the first, -0.211% for the second.

Compared with `O=C(O)CN(CCN(CC(=O)O)CC(=O)O)CCN(CC(=O)O)CC(=O)O`, `CCCCNc1c(C(=O)OCC)c(C)nc2c1cnn2CC` is higher in “activation” value: -1% for the first, 0.37% for the second.

Compared with `CC1=NS(=O)(=O)c2cc(Cl)ccc2N1`, `c1ccc2c(c1)CCCC2C1=NCCN1` (stereo unspecified) is higher in “activation” value: -0.37% for the first, 0.211% for the second.

Molecular target: D(1A) dopamine receptor (Homo sapiens) (UniProt P21728)
Experiment: HTS Assay for Allosteric Agonists of the Human D1 Dopamine Receptor: Primary Screen for Potentiators (AID 488982)
Settings: HEK293 T-REx D1 inducible cells, calcium flux, kinetic fluorescence; series mostly up to 8.37 µM; activity, positive = potentiation: at the top concentration
Outline: as §1

First: COc1cc2c(cc1OC)-c1cc(=Nc3c(C)cc(C)cc3C)n(C)c(=O)n1CC2
Second: CCOC(=O)C1=C(C)NC(C)=C(C(=O)OC)C1c1cccc(Cl)c1Cl (stereo unspecified)
The “activity, positive = potentiation” value of the first is higher: 22.7% for the first, -19.2% for the second.

Going from `COCCc1ccc(OCC(O)CNC(C)C)cc1` (stereo unspecified) to `COc1ccc(CN(CCN(C)C)c2ccccn2)cc1`, the “activity, positive = potentiation” value falls from 11.6% to -41.8%.

Compared with `NC(=O)N1c2ccccc2C=Cc2ccccc21`, `Cc1ccc(=O)n(-c2ccccc2)c1` is lower in “activity, positive = potentiation” value: 18.6% for the first, -3.24% for the second.

Compared with `NC(N)=NC(=O)Cc1c(Cl)cccc1Cl`, `COC(=O)[C@@H](N)Cc1ccc(O)c(O)c1` is higher in “activity, positive = potentiation” value: 8% for the first, 28% for the second.

Compared with `CN(C)CC[C@@H](c1ccc(Br)cc1)c1ccccn1`, `CNCCC(Oc1ccccc1OC)c1ccccc1` (stereo unspecified) is lower in “activity, positive = potentiation” value: -37.6% for the first, -73.4% for the second.

Compared with `C[N+](C)(C)CCOC(=O)CCC(=O)OCC[N+](C)(C)C`, `C[N+](C)(C)CCCCCCCCCC[N+](C)(C)C` is lower in “activity, positive = potentiation” value: 8.67% for the first, -2.45% for the second.

First: O=C1NCN(c2ccccc2)C12CCN(CCCC(c1ccc(F)cc1)c1ccc(F)cc1)CC2
Second: Cc1nc2sccn2c(=O)c1CCN1CCC(=C(c2ccc(F)cc2)c2ccc(F)cc2)CC1
The “activity, positive = potentiation” value of the first is lower: -74.4% for the first, -73.8% for the second.

Going from `CC[N+](C)(C)c1cccc(O)c1` to `CCN(CC)CCNC(=O)c1cc(S(C)(=O)=O)ccc1OC`, the “activity, positive = potentiation” value falls from 22.3% to -39.2%.

Compared with `c1cnc(N2CCN(Cc3ccc4c(c3)OCO4)CC2)nc1`, `O=C(CCCN1CCC(O)(c2cccc(C(F)(F)F)c2)CC1)c1ccc(F)cc1` is lower in “activity, positive = potentiation” value: -20.5% for the first, -71.1% for the second.

Compared with `CC1=C(C)C(=O)C(CCCCC#CCCCC#CCO)=C(C)C1=O`, `CCCCNc1c(C(=O)OCC)c(C)nc2c1cnn2CC` is higher in “activity, positive = potentiation” value: -9.29% for the first, 15.3% for the second.

First: CCN1CCc2nc(N)oc2CC1
Second: Nc1c2c(nc3ccccc13)CCCC2O (stereo unspecified)
The “activity, positive = potentiation” value of the first is higher: 18.3% for the first, 14% for the second.

Compared with `O=C(O)CN(CCN(CC(=O)O)CC(=O)O)CCN(CC(=O)O)CC(=O)O`, `CN(C(=O)CCCOc1ccc2[nH]c(=O)ccc2c1)C1CCCCC1` is lower in “activity, positive = potentiation” value: 11.6% for the first, 1.01% for the second.

First: CC(C)COCC(CN(Cc1ccccc1)c1ccccc1)N1CCCC1 (stereo unspecified)
Second: OC(CCN1CCCCC1)(c1ccccc1)C1CCCCC1 (stereo unspecified)
The “activity, positive = potentiation” value of the first is higher: 20.2% for the first, -6.23% for the second.

First: CC(C)NNC(=O)c1ccncc1
Second: CC(N=C(NC#N)Nc1ccncc1)C(C)(C)C (stereo unspecified)
The “activity, positive = potentiation” value of the first is higher: 10.6% for the first, -16.1% for the second.

First: Cc1nc2c([nH]1)c(=O)n(C)c(=O)n2Cc1ccco1
Second: C[C@]12C=CC(=O)C=C1CC[C@H]1[C@@H]3C[C@@H](O)[C@](O)(C(=O)CO)[C@@]3(C)C[C@H](O)[C@@]12F
The “activity, positive = potentiation” value of the first is higher: -5.34% for the first, -16.4% for the second.

Going from `CC(=O)Nc1nnc(S(N)(=O)=O)s1` to `CC(=O)OC(C)C[N+](C)(C)C` (stereo unspecified), the “activity, positive = potentiation” value falls from 16.9% to -15.3%.
